Experimental data published in ChEMBL document CHEMBL3988442, “University of Dundee, Small-Polar-MMV Screening Library” (2021).
For some of these results: Potency and affinity values are given separately.

Assays:
Parameters in all cases: scale not given: direction of the effect not stated beside the values
[1] = target: Protein translocase subunit SecA (Escherichia coli (strain K12)) (UniProt P10408); test: Assay to Identify E. coli SecA ATPase Inhibitors; assay type: functional; settings: 30 µM
Sequence of Protein translocase subunit SecA (Escherichia coli (strain K12)) (P10408 whole entry): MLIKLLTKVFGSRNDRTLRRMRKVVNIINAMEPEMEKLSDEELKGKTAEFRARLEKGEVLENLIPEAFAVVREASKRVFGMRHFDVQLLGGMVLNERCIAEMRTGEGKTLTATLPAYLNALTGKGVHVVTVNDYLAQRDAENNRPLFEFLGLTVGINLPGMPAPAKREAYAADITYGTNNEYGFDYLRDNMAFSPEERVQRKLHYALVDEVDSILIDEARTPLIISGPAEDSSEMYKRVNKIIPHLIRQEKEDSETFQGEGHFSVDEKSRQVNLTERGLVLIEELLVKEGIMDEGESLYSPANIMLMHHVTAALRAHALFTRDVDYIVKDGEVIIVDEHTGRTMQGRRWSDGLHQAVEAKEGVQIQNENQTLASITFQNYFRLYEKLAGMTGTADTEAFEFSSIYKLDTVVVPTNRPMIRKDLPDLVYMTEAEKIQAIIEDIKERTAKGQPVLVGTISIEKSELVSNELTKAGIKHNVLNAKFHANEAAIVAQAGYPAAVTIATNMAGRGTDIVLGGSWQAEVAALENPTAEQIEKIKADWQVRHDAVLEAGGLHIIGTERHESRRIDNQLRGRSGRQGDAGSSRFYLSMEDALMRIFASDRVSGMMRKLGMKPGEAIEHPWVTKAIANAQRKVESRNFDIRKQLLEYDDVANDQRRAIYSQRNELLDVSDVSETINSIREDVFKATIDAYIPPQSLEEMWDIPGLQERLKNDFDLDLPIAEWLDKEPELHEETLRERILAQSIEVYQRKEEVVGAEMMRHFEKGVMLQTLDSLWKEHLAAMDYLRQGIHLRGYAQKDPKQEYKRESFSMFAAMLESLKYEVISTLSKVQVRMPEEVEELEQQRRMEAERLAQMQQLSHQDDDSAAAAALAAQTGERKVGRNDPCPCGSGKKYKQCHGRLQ

[2] = target: T1, Ubiquitin-activating enzyme e1, putative (Leishmania donovani (strain BPK282A1)) (UniProt E9BSI1); test: Leishmania donovani Ubiquitin Activating Enzyme (LdE1); assay type: functional; settings: 30 µM
T1 sequence (whole entry): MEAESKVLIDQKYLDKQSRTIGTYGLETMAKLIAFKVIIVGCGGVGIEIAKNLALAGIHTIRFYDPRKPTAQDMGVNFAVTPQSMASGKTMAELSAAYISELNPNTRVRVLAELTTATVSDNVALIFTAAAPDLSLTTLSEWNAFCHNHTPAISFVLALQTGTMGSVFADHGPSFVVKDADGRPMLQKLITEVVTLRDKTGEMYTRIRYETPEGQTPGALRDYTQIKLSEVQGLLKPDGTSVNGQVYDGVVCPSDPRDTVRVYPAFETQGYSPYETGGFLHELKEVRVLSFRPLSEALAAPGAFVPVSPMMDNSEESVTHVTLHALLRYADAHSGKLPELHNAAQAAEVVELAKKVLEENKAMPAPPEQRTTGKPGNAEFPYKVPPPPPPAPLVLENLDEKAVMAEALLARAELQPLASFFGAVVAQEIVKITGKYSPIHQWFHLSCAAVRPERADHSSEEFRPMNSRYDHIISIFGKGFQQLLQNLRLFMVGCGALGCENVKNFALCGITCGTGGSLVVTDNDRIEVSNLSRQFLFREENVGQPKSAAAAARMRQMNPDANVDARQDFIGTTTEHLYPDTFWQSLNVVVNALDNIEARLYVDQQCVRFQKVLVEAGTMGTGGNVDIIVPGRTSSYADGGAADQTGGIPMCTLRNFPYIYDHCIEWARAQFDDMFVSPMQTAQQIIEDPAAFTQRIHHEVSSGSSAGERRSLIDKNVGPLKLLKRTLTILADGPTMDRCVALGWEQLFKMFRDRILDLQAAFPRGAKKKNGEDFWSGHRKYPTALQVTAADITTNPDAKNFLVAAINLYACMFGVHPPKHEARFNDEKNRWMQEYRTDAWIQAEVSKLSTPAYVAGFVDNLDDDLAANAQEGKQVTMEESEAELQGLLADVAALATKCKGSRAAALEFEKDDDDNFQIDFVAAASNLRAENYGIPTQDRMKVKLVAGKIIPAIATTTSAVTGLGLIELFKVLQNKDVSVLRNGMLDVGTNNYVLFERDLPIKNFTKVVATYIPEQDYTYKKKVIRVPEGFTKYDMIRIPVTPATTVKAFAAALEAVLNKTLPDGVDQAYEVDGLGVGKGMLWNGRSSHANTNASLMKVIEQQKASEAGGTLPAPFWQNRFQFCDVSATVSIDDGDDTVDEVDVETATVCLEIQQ

[3] = target: AMP-activated protein kinase, AMPK (Homo sapiens) (UniProt P54646+O43741+P54619+Q9UGJ0+Q9Y478+Q13131+Q9UGI9); test: AMP-dependent Kinase enzyme assay. An in vitro enzyme assay that detects ADP turnover that is directly proportional to AMPK activity. This uses naive AMPK that is activated during the assay with MK-8722; assay type: functional; settings: 30 µM
[4] = target: Sialic acid-binding Ig-like lectin 9 (Homo sapiens) (UniProt Q9Y336); test: Hs-Siglec9 ALPHAscreen SOP 20170721; settings: 10 µM
Sequence of Sialic acid-binding Ig-like lectin 9 (Homo sapiens) (Q9Y336 whole entry): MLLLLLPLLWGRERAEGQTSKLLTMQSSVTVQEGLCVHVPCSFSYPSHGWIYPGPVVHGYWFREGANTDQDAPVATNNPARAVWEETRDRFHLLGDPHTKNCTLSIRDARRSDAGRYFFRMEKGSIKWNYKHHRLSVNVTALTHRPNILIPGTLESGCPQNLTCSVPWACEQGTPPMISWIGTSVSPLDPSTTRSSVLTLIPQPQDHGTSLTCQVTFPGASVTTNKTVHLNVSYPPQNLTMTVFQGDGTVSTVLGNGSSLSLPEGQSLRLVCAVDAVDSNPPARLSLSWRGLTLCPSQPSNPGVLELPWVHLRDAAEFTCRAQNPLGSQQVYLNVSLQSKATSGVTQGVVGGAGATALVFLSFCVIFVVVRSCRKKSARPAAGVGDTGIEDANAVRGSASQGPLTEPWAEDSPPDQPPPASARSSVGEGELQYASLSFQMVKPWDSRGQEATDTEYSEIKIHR

Trypanosoma cruzi = test: Trypanosoma cruzi phosphomannomutase and mannose-1-phosphate guanylyltransferase assay; assay type: functional; settings: 10 µM
[5] = target: T2, Arginase-2, mitochondrial (Homo sapiens) (UniProt P78540); test: in vitro enzyme assay to detect the production of urea directly proportional to the activity of Arginase II; assay type: functional; settings: 33.3 µM; further: in the data most compounds retested in dose-response had high values
T2 sequence (whole entry): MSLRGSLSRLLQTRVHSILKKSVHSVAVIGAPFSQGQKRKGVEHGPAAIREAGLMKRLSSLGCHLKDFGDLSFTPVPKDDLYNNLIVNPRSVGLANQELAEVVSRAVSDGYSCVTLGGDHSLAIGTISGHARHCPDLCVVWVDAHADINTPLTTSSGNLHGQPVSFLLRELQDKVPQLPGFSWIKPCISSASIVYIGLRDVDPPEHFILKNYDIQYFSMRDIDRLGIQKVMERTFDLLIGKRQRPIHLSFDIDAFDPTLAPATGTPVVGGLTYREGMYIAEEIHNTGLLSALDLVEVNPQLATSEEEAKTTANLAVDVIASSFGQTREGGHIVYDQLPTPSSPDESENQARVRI

[6] = target: T3, Proteasome subunit beta (Trypanosoma cruzi) (UniProt O96673); test: Trypanosoma cruzi proteasome chymotrypsin-like activity (TcProtChymo) assay.; further: in the data most compounds retested in dose-response had high values; assay type: functional; settings: 9.37 µM
T3 sequence (whole entry): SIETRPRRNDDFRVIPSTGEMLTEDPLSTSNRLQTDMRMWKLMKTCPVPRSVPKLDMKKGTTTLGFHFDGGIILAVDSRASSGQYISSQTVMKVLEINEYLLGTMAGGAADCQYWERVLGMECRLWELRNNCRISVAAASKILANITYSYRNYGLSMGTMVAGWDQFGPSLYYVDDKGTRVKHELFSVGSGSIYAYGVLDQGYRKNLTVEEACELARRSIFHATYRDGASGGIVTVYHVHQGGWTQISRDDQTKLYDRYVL

Homo sapiens = organism: Homo sapiens; test: To identify inhibition of the IFN signalling (Jak-Stat) pathway via expression of an eGFP reporter gene under the control of an IFN-stimulated response element (ISRE) containing MxA promoter.; assay type: functional; settings: 30 µM
[7] = target: T4, Tyrosyl-tRNA synthetase, putative (Trypanosoma cruzi (strain CL Brener)) (UniProt Q4DSP6); test: Trypanosoma cruzi tyrosyl tRNA synthetase (TcYRS) _High Tyrosine SOP; assay type: functional; settings: 30 µM; further: in the data most compounds retested in dose-response had high values
T4 sequence (whole entry): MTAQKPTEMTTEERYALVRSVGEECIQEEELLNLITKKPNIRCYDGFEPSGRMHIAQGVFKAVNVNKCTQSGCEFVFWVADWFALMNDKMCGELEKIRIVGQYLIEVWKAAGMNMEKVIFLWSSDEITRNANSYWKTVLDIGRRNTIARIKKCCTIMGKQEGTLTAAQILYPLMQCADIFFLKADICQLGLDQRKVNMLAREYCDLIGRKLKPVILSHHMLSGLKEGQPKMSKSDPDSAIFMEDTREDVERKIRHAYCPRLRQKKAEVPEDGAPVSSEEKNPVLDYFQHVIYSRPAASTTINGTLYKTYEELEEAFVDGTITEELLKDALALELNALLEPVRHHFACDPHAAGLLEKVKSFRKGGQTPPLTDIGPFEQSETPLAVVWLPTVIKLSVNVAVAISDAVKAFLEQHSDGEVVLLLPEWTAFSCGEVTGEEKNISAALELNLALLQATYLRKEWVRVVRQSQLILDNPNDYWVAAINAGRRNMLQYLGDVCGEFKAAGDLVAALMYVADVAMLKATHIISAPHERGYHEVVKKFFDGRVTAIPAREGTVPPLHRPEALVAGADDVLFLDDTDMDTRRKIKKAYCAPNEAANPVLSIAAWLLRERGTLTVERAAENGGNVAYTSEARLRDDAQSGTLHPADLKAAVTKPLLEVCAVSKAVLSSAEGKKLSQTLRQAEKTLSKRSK

[8] = target: T4, Tyrosyl-tRNA synthetase, putative (Trypanosoma cruzi (strain CL Brener)); test: Trypanosoma cruzi tyrosyl tRNA synthetase (TcYRS) SOP; assay type: functional; settings: 30 µM
[9] = target: Chromo domain-containing protein 1 (Saccharomyces cerevisiae (strain ATCC 204508 / S288c) (Baker's yeast)) (UniProt P32657); test: ScCHD-1 Enzyme Inhibition Assay; assay type: functional; settings: 30 µM; further: in the data most compounds retested in dose-response had high values
Sequence of Chromo domain-containing protein 1 (Saccharomyces cerevisiae (strain ATCC 204508 / S288c) (Baker's yeast)) (P32657 whole entry, the tested form may be a part): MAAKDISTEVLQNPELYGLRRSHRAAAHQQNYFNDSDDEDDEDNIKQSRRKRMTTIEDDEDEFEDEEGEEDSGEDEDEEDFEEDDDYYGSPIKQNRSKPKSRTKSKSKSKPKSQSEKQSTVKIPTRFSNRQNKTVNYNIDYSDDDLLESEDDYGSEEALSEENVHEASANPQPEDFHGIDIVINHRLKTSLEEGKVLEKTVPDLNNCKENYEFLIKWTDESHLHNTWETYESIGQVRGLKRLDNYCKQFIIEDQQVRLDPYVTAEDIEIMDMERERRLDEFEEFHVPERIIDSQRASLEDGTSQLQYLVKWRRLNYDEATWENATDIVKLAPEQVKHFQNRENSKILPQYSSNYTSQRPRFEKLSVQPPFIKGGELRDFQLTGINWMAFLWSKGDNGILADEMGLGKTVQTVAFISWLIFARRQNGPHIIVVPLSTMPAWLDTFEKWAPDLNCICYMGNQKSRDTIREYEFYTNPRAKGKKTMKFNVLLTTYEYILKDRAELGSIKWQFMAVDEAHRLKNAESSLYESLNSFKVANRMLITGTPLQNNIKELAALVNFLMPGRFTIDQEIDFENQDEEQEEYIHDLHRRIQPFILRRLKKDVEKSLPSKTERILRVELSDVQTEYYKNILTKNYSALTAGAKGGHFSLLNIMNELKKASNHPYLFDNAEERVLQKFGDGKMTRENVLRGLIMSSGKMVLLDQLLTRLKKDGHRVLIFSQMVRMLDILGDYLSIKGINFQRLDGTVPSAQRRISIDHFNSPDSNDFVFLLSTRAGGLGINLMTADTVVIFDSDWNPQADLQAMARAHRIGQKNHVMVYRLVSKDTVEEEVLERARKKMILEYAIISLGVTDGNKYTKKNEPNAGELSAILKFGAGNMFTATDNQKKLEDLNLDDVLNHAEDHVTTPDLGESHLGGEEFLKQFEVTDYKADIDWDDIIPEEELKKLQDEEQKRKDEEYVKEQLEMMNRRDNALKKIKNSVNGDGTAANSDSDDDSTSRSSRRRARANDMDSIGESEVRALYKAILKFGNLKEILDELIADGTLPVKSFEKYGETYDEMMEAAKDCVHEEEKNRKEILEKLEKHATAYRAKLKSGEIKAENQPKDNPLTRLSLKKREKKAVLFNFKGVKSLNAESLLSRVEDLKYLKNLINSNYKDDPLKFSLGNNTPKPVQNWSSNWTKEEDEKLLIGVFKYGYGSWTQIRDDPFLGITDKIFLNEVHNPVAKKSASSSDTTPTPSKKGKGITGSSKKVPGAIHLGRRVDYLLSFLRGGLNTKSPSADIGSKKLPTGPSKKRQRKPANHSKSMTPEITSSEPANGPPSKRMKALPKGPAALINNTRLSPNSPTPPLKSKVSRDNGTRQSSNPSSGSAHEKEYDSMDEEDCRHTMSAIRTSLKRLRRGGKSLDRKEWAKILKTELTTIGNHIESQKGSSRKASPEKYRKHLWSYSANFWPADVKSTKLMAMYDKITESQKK

SMILES: COCC1CN(C(=O)c2cccn2C)Cc2nccn2C1 (stereo not drawn)
- Percent Effect [1]: -0.683%
- Percent Effect [2]: 10.7%
- Percent Effect [3]: 12.7%
- Percent Effect [4]: -7.24%
- Percent Effect (Trypanosoma cruzi): -5.32%
- Percent Effect [5]: 1.63%
- Percent Effect [6]: 13.8%
- Percent Effect (Homo sapiens): 10.6%
- Percent Effect [7]: 2.13%
- Percent Effect [8]: 11.5%
- Percent Effect [9]: -4.6%

SMILES: Cc1n[nH]c(C2CN(C(=O)CCc3ccsc3)CCO2)n1 (stereo not drawn)
- Percent Effect [1]: -6.4%
- Percent Effect [2]: -2.74%
- Percent Effect [3]: 2.76%
- Percent Effect [4]: 0.78%
- Percent Effect (Trypanosoma cruzi): 0.783%
- Percent Effect [5]: -7.27%
- Percent Effect [6]: -2.13%
- Percent Effect (Homo sapiens): -11.9%
- Percent Effect [7]: 0%
- Percent Effect [8]: 2.5%
- Percent Effect [9]: 0.695%

SMILES: COC(=O)c1cccc(NS(=O)(=O)c2cnc(NC(C)=O)s2)c1
- Percent Effect [1]: 1.56%
- Percent Effect [2]: 6.67%
- Percent Effect [3]: -2.6%
- Percent Effect [4]: 1.81%
- Percent Effect (Trypanosoma cruzi): -6.09%
- Percent Effect [5]: -8.63%
- Percent Effect [6]: 17.4%
- Percent Effect (Homo sapiens): -6.95%
- Percent Effect [7]: 3.17%
- Percent Effect [8]: 0%
- Percent Effect [9]: -6.88%

SMILES: COc1cccc(C(=O)N2CCCC(C(=O)CCc3ccccc3)C2)c1 (stereo not drawn)
- Percent Effect [1]: -1.46%
- Percent Effect [2]: 11%
- Percent Effect [3]: 17.6%
- Percent Effect [4]: 10.9%
- Percent Effect (Trypanosoma cruzi): 1.96%
- Percent Effect [5]: 4.54%
- Percent Effect [6]: 20.1%
- Percent Effect (Homo sapiens): 23.4%
- Percent Effect [7]: 1.07%
- Percent Effect [8]: 7.5%
- Percent Effect [9]: -8.9%

SMILES: Cc1noc(C(C)C)c1C(=O)NCc1cc(F)cc(F)c1
- Percent Effect [1]: -3.99%
- Percent Effect [2]: 15.6%
- Percent Effect [3]: 7.66%
- Percent Effect [4]: -1.87%
- Percent Effect (Trypanosoma cruzi): -7.12%
- Percent Effect [5]: 3.92%
- Percent Effect [6]: 11.5%
- Percent Effect (Homo sapiens): 17.8%
- Percent Effect [7]: 3.88%
- Percent Effect [8]: 14.6%
- Percent Effect [9]: -9.23%

SMILES: COc1ccc(-c2noc(C(=O)NCCN3CCCCC3)n2)cc1OC
- Percent Effect [1]: -7.28%
- Percent Effect [2]: 14.7%
- Percent Effect [3]: -14.8%
- Percent Effect [4]: 5.74%
- Percent Effect (Trypanosoma cruzi): 8.25%
- Percent Effect [5]: -18.8%
- Percent Effect [6]: 1.85%
- Percent Effect (Homo sapiens): 6.7%
- Percent Effect [7]: 3.17%
- Percent Effect [8]: -5.13%
- Percent Effect [9]: -13.9%

SMILES: CSCc1cccc(S(=O)(=O)NCCCN2CCOCC2)c1
- Percent Effect [1]: -6.05%
- Percent Effect [2]: 5.2%
- Percent Effect [3]: 1.35%
- Percent Effect [4]: 8.61%
- Percent Effect (Trypanosoma cruzi): 3.64%
- Percent Effect [5]: -6.9%
- Percent Effect [6]: 3.33%
- Percent Effect (Homo sapiens): -22.2%
- Percent Effect [7]: 4.3%
- Percent Effect [8]: 11.1%
- Percent Effect [9]: -3.9%

SMILES: Cc1ccc(C(C)NC(=O)Cc2c(C)nc3c(c2C)c(=O)[nH]n3C)o1 (stereo not drawn)
- Percent Effect [1]: -4.2%
- Percent Effect [2]: 7.79%
- Percent Effect [3]: 1.79%
- Percent Effect [4]: 9.22%
- Percent Effect (Trypanosoma cruzi): 1.08%
- Percent Effect [5]: -11%
- Percent Effect [6]: 10.7%
- Percent Effect (Homo sapiens): 1.96%
- Percent Effect [7]: 1.07%
- Percent Effect [8]: 6.17%
- Percent Effect [9]: 1.13%
